According to the supplement of paper PMC7261846:
Structures can show the parent of a compound that is named as a salt. ± gives the uncertainty stated by the source.

Test system: Candida albicans SNY425 biofilm
Assay: biofilm OD600 with compound plus antifungal (OD600 (absorbance)); higher = more biofilm remaining
[1] = assay detail: disruption of 24-h mature biofilm (compound + antifungal for a second 24 h)
[2] = assay detail: sustained inhibition (compound + antifungal during 90-min adherence and 24-h growth)

Compound	biofilm OD600 [1]	biofilm OD600 [2]
CC(NC(=O)C(Cc1ccccc1)NC(=O)OCc1ccccc1)C(=O)CF (configuration not stated) + OC(Cn1cncn1)(Cn1cncn1)c1ccc(F)cc1F [fluconazole] (first compound 12.5 µM)	0.287 ± 0.011	0.119 ± 0.0049
C[C@H](CS)C(=O)N1CCC[C@H]1C(=O)O [Captopril] + C[C@@H]1[C@H](O)[C@@H](C)/C=C/C=C/C=C/C=C/C=C/C=C/C=C/[C@H](O[C@@H]2O[C@H](C)[C@@H](O)[C@H](N)[C@@H]2O)C[C@@H]2O[C@](O)(C[C@@H](O)C[C@@H](O)[C@H](O)CC[C@@H](O)C[C@@H](O)CC(=O)O[C@H]1C)C[C@H](O)[C@H]2C(=O)O [amphotericin B] (first compound 12.5 µM)	0.285 ± 0.011	0.214 ± 0.0071
CC(C)C[C@@H](C=O)NC(=O)[C@H](CC(C)C)NC(=O)[C@H](CC(C)C)NC(=O)OCc1ccccc1 + CC[C@H](C)C[C@H](C)CCCCCCCCC(=O)N[C@H]1C[C@@H](O)[C@@H](NCCN)NC(=O)[C@@H]2[C@@H](O)CCN2C(=O)[C@H]([C@H](O)CCN)NC(=O)[C@H]([C@H](O)[C@@H](O)c2ccc(O)cc2)NC(=O)[C@@H]2C[C@@H](O)CN2C(=O)[C@H]([C@@H](C)O)NC1=O [caspofungin] (first compound 12.5 µM)	0.281 ± 0.0049	0.193 ± 0.0098
NCCCC[C@H](N[C@@H](CCc1ccccc1)C(=O)O)C(=O)N1CCC[C@H]1C(=O)O [Lisinopril] + OC(Cn1cncn1)(Cn1cncn1)c1ccc(F)cc1F [fluconazole] (first compound 12.5 µM)	0.26 ± 0.0069	0.118 ± 0.015
CCCC[C@@H](C=O)NC(=O)[C@H](CC(C)C)NC(=O)OCc1ccccc1 [Calpeptin] + C[C@@H]1[C@H](O)[C@@H](C)/C=C/C=C/C=C/C=C/C=C/C=C/C=C/[C@H](O[C@@H]2O[C@H](C)[C@@H](O)[C@H](N)[C@@H]2O)C[C@@H]2O[C@](O)(C[C@@H](O)C[C@@H](O)[C@H](O)CC[C@@H](O)C[C@@H](O)CC(=O)O[C@H]1C)C[C@H](O)[C@H]2C(=O)O [amphotericin B] (first compound 12.5 µM)	0.266 ± 0.0066	0.189 ± 0.01
CC(C)C[C@H](NC(=O)[C@H]1O[C@@H]1C(=O)O)C(=O)NCCCCN=C(N)N + OC(Cn1cncn1)(Cn1cncn1)c1ccc(F)cc1F [fluconazole] (first compound 12.5 µM)	0.255 ± 0.012	0.149 ± 0.0057
O=C1Nc2ccc([N+](=O)[O-])cc2C1=O [5-Nitroisatin] + C[C@@H]1[C@H](O)[C@@H](C)/C=C/C=C/C=C/C=C/C=C/C=C/C=C/[C@H](O[C@@H]2O[C@H](C)[C@@H](O)[C@H](N)[C@@H]2O)C[C@@H]2O[C@](O)(C[C@@H](O)C[C@@H](O)[C@H](O)CC[C@@H](O)C[C@@H](O)CC(=O)O[C@H]1C)C[C@H](O)[C@H]2C(=O)O [amphotericin B] (first compound 12.5 µM)	0.256 ± 0.005	0.159 ± 0.013
CCCC[C@@H](C=O)NC(=O)OC(C)(C)C + CC[C@H](C)C[C@H](C)CCCCCCCCC(=O)N[C@H]1C[C@@H](O)[C@@H](NCCN)NC(=O)[C@@H]2[C@@H](O)CCN2C(=O)[C@H]([C@H](O)CCN)NC(=O)[C@H]([C@H](O)[C@@H](O)c2ccc(O)cc2)NC(=O)[C@@H]2C[C@@H](O)CN2C(=O)[C@H]([C@@H](C)O)NC1=O [caspofungin] (first compound 12.5 µM)	0.254 ± 0.0097	0.167 ± 0.0058
C[C@H](NC(=O)[C@@H]1CCCN1C(=O)[C@@H]1CCCN1C(=O)[C@@H](O)[C@H](N)Cc1ccccc1)C(N)=O [Apstatin] + C[C@@H]1[C@H](O)[C@@H](C)/C=C/C=C/C=C/C=C/C=C/C=C/C=C/[C@H](O[C@@H]2O[C@H](C)[C@@H](O)[C@H](N)[C@@H]2O)C[C@@H]2O[C@](O)(C[C@@H](O)C[C@@H](O)[C@H](O)CC[C@@H](O)C[C@@H](O)CC(=O)O[C@H]1C)C[C@H](O)[C@H]2C(=O)O [amphotericin B] (first compound 12.5 µM)	0.294 ± 0.0093	0.193 ± 0.0078
NCC1CCC(C(=O)N[C@@H](Cc2ccccc2)C(=O)Nc2ccc(CC(=O)O)cc2)CC1 (some centres not stated) + C[C@@H]1[C@H](O)[C@@H](C)/C=C/C=C/C=C/C=C/C=C/C=C/C=C/[C@H](O[C@@H]2O[C@H](C)[C@@H](O)[C@H](N)[C@@H]2O)C[C@@H]2O[C@](O)(C[C@@H](O)C[C@@H](O)[C@H](O)CC[C@@H](O)C[C@@H](O)CC(=O)O[C@H]1C)C[C@H](O)[C@H]2C(=O)O [amphotericin B] (first compound 12.5 µM)	0.271 ± 0.0064	0.182 ± 0.017
N[C@H](C(=O)O)[C@@H]1CC(Cl)=NO1 [Acivicin] + CC[C@H](C)C[C@H](C)CCCCCCCCC(=O)N[C@H]1C[C@@H](O)[C@@H](NCCN)NC(=O)[C@@H]2[C@@H](O)CCN2C(=O)[C@H]([C@H](O)CCN)NC(=O)[C@H]([C@H](O)[C@@H](O)c2ccc(O)cc2)NC(=O)[C@@H]2C[C@@H](O)CN2C(=O)[C@H]([C@@H](C)O)NC1=O [caspofungin] (first compound 4 µM)	0.296 ± 0.012	0.163 ± 0.0049
CC(C)C[C@@H](C=O)NC(=O)[C@H](CC(C)C)NC(=O)[C@H](CC(C)C)NC(=O)OCc1ccccc1 + OC(Cn1cncn1)(Cn1cncn1)c1ccc(F)cc1F [fluconazole] (first compound 12.5 µM)	0.277 ± 0.0062	0.148 ± 0.0097
NCCCC[C@H](N[C@@H](CCc1ccccc1)C(=O)O)C(=O)N1CCC[C@H]1C(=O)O [Lisinopril] + CC[C@H](C)C[C@H](C)CCCCCCCCC(=O)N[C@H]1C[C@@H](O)[C@@H](NCCN)NC(=O)[C@@H]2[C@@H](O)CCN2C(=O)[C@H]([C@H](O)CCN)NC(=O)[C@H]([C@H](O)[C@@H](O)c2ccc(O)cc2)NC(=O)[C@@H]2C[C@@H](O)CN2C(=O)[C@H]([C@@H](C)O)NC1=O [caspofungin] (first compound 12.5 µM)	0.258 ± 0.011	0.178 ± 0.023
O=C(O)CNC(=O)C(CS)Cc1ccccc1 (racemic) [DL-Thiorphan] + C[C@@H]1[C@H](O)[C@@H](C)/C=C/C=C/C=C/C=C/C=C/C=C/C=C/[C@H](O[C@@H]2O[C@H](C)[C@@H](O)[C@H](N)[C@@H]2O)C[C@@H]2O[C@](O)(C[C@@H](O)C[C@@H](O)[C@H](O)CC[C@@H](O)C[C@@H](O)CC(=O)O[C@H]1C)C[C@H](O)[C@H]2C(=O)O [amphotericin B] (first compound 12.5 µM)	0.264 ± 0.0083	0.164 ± 0.012
CC(C)C[C@H](NC(=O)N[C@H](C(=O)N[C@@H](CCC(N)=O)C(=O)N[C@@H](C)C=O)[C@@H]1CCNC(=N)N1)C(=O)O [Elastatinal] + CC[C@H](C)C[C@H](C)CCCCCCCCC(=O)N[C@H]1C[C@@H](O)[C@@H](NCCN)NC(=O)[C@@H]2[C@@H](O)CCN2C(=O)[C@H]([C@H](O)CCN)NC(=O)[C@H]([C@H](O)[C@@H](O)c2ccc(O)cc2)NC(=O)[C@@H]2C[C@@H](O)CN2C(=O)[C@H]([C@@H](C)O)NC1=O [caspofungin] (first compound 12.5 µM)	0.263 ± 0.0069	0.189 ± 0.011
N=C(N)Nc1ccc(C(=O)Oc2ccc3cc(C(=N)N)ccc3c2)cc1 [Nafamostat mesylate] + C[C@@H]1[C@H](O)[C@@H](C)/C=C/C=C/C=C/C=C/C=C/C=C/C=C/[C@H](O[C@@H]2O[C@H](C)[C@@H](O)[C@H](N)[C@@H]2O)C[C@@H]2O[C@](O)(C[C@@H](O)C[C@@H](O)[C@H](O)CC[C@@H](O)C[C@@H](O)CC(=O)O[C@H]1C)C[C@H](O)[C@H]2C(=O)O [amphotericin B] (first compound 12.5 µM)	0.257 ± 0.012	0.171 ± 0.011
NC(N)=NCCC[C@H](NC(=O)[C@@H]1CCCN1C(=O)[C@H](N)Cc1ccccc1)C(=O)CCl + C[C@@H]1[C@H](O)[C@@H](C)/C=C/C=C/C=C/C=C/C=C/C=C/C=C/[C@H](O[C@@H]2O[C@H](C)[C@@H](O)[C@H](N)[C@@H]2O)C[C@@H]2O[C@](O)(C[C@@H](O)C[C@@H](O)[C@H](O)CC[C@@H](O)C[C@@H](O)CC(=O)O[C@H]1C)C[C@H](O)[C@H]2C(=O)O [amphotericin B] (first compound 12.5 µM)	0.291 ± 0.0073	0.213 ± 0.0082
COC(=O)C[C@H](NC(=O)[C@H](C)NC(=O)[C@@H](NC(=O)OCc1ccccc1)C(C)C)C(=O)CF + C[C@@H]1[C@H](O)[C@@H](C)/C=C/C=C/C=C/C=C/C=C/C=C/C=C/[C@H](O[C@@H]2O[C@H](C)[C@@H](O)[C@H](N)[C@@H]2O)C[C@@H]2O[C@](O)(C[C@@H](O)C[C@@H](O)[C@H](O)CC[C@@H](O)C[C@@H](O)CC(=O)O[C@H]1C)C[C@H](O)[C@H]2C(=O)O [amphotericin B] (first compound 12.5 µM)	0.296 ± 0.013	0.184 ± 0.011
O=C1Nc2ccc([N+](=O)[O-])cc2C1=O [5-Nitroisatin] + OC(Cn1cncn1)(Cn1cncn1)c1ccc(F)cc1F [fluconazole] (first compound 12.5 µM)	0.249 ± 0.0083	0.107 ± 0.011
CCCC[C@@H](C=O)NC(=O)OC(C)(C)C + OC(Cn1cncn1)(Cn1cncn1)c1ccc(F)cc1F [fluconazole] (first compound 12.5 µM)	0.243 ± 0.0054	0.117 ± 0.0068
CCC[C@@]1(CCc2ccccc2)CC(O)=C([C@H](CC)c2cccc(NS(=O)(=O)c3ccc(C(F)(F)F)cn3)c2)C(=O)O1 [tipranavir] + OC(Cn1cncn1)(Cn1cncn1)c1ccc(F)cc1F [fluconazole] (first compound 12.5 µM)	0.256 ± 0.0057	0.143 ± 0.0085
